Measurements published in PubChem BioAssay (NCATS).
Results filed as inconclusive are left out. Calls of active or inactive are those of the source. The call rests on the fitted dose curve; in most records, active means well fitted inhibition curve with a large enough effect; inconclusive means small, poorly fitted or top-dose-only effect; inactive means flat fitted curve, though single readings scatter.

Columns and labels:
Experiment in all cases: Cytotoxic Profiling of Annotated Libraries Using Quantitative High-Throughput Screening (AID 1296008); further: nearly all actives have a fitted effect of over 60% in size
Details in all cases: Five cell lines viability, CellTiter-Glo ATP luminescence, 48-72 h; max response: stronger effect = lower value
CRL-7250 = system: CRL-7250
Procedure, shortened: (§1)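 Cytotoxicity was measured as CellTiter-Glo ATP luminescence, read after 10 min at room temperature. Compound treatment of the cells lasted 48 or 72 hr at 37 degrees Celsius in a qHTS format.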

HEK293 = system: HEK293
Procedure, shortened: as §1

HaCat = system: HaCat
Procedure, shortened: as §1

KB-3-1 = system: KB-3-1
Procedure, shortened: as §1

NIH3T3 = system: NIH3T3
Procedure, shortened: as §1

Measured: max response
On the % scale 0 is the no-effect control and ±100 the full control effect.

N#CC1C(=O)N=C(c2cc(Cl)ccc2O)C=C1c1cc(OCc2ccccc2)cc(OCc2ccccc2)c1 (stereo not given)
inactive: CRL-7250 | HEK293 3.52% | HaCat | KB-3-1 | NIH3T3 1.6%

Fc1ccc(-c2c3cccc(C(F)(F)F)c3nn2Cc2ccc(F)cc2Cl)cc1
inactive: CRL-7250 -3.03% | HEK293 0.746% | HaCat | KB-3-1 -3.04% | NIH3T3

C[C@@H]1C[C@@H](O)[C@@]23CO[C@]2(CO)CCC[C@@H]3[C@@]12C[C@@H](c1ccoc1)OC2=O
inactive: CRL-7250 -8.12% | HEK293 2.85% | HaCat -3.9% | KB-3-1 7.05% | NIH3T3

C/C=C(/C)C(=O)O[C@H]1C[C@]2(C)O[C@@H]2[C@@H](OC(C)=O)[C@@]2(C)CC[C@@](O)(C(C)C)[C@H]12
inactive: CRL-7250 | HEK293 -3.47% | HaCat | KB-3-1 -1.06% | NIH3T3 -1.87%

COc1ccc(-n2[nH]c3c(cnc4ccccc43)c2=O)cc1
inactive: CRL-7250 1.83% | HEK293 -1.19% | HaCat | KB-3-1 | NIH3T3 3.94%
